Measured values: PMC4336329 (PLoS ONE, 2015)
About 14,000 (4.5%) of roughly 310,000 compounds showed an effect of 50% or more. Effects have a minus sign here. The sample holds strong results, similar compounds and a random draw of the others, so the mix is not that of the screen.

The compounds below were run against human ether-à-go-go-related gene (hERG) potassium channel (human, UniProt Q12809) (assay: primary screen, population patch clamp on CHO cells stably expressing hERG; higher = less effect of the substance).
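Note: peak tail current of the secondary pulse compared with the same well before compound.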

Sequence of human ether-à-go-go-related gene (hERG) potassium channel (Q12809 whole entry, looked up): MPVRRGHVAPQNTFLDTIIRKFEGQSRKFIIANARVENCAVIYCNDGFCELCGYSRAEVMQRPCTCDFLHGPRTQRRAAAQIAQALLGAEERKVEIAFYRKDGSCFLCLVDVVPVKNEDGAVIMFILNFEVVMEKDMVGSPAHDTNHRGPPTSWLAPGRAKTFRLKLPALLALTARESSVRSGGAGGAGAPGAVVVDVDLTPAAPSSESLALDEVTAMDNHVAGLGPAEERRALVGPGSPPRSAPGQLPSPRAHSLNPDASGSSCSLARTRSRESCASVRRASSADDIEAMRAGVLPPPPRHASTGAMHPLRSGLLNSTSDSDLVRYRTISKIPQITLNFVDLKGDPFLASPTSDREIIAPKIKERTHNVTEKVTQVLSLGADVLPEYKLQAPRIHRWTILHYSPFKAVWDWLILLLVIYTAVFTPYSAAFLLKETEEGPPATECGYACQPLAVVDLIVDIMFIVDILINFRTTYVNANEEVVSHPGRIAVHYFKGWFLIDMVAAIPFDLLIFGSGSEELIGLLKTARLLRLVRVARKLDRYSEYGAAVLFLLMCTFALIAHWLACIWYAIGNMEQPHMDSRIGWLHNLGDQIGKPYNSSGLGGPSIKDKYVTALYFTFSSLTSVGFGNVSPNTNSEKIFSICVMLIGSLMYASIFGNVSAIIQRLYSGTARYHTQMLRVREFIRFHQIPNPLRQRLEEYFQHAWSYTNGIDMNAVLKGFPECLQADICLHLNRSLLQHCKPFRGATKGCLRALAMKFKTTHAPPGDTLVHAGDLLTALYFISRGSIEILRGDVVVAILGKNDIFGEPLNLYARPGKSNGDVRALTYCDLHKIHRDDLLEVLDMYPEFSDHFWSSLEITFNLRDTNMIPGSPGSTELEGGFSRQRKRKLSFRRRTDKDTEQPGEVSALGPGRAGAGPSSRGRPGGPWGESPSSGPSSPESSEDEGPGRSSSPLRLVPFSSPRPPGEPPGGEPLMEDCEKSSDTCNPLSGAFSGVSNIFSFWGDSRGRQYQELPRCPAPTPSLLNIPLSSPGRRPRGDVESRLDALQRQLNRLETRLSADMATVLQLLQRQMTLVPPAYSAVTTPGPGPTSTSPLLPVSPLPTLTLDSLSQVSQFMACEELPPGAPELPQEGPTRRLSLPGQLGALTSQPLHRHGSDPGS

Going from `Cc1cc(C(=O)N2CCCC(CCC(=O)N3CCN(c4ccccn4)CC3)C2)c(C)o1` (stereo not drawn) to `CCOC(=O)N1CCN(C(=O)c2ccc3c(c2)NC(=O)C(N2CCOCC2)S3)CC1` (stereo not drawn), the “hERG current change (%, negative = inhibition) at 10uM” value rises from -9.16% to -4.6%.

Going from `COc1cccc(Cn2c(=S)[nH]c3ccc(N4CCOCC4)cc3c2=O)c1` to `CCN(CC)C(=O)CSc1nc2cc3c(cc2c(=O)n1Cc1ccc(OC)cc1)OCO3`, the “hERG current change (%, negative = inhibition) at 10uM” value rises from -8.19% to 12.1%.

First: CCOC(=O)C1CCCN(C(=O)Cn2cnc3c2c(=O)n(C)c(=O)n3C)C1 (stereo not drawn)
Second: CCOC(=O)C1CCN(C(=O)Cn2nc(CC)n3cccc3c2=O)CC1
The “hERG current change (%, negative = inhibition) at 10uM” value of the first is higher: 20.3% for the first, -0.254% for the second.

Going from `O=C(C1CCCC1)N1CCN=C1SCc1cccc([N+](=O)[O-])c1` to `CC1CCCCC1NC(=O)CSc1nc2ccccc2c(=O)n1Cc1ccco1` (stereo not drawn), the “hERG current change (%, negative = inhibition) at 10uM” value rises from -19.3% to 13%.

First: Cc1ccc2nc(NCc3ccc(F)cc3)c3nncn3c2c1
Second: Cc1ccc(CSc2nc3ccccc3c(=O)n2Cc2ccco2)cc1
The “hERG current change (%, negative = inhibition) at 10uM” value of the first is lower: 2.23% for the first, 8.42% for the second.

Going from `COc1ccc(C2N(Cc3ccccc3)CCN2Cc2ccccc2)cc1[N+](=O)[O-]` to `O=c1c2ccccc2nc(SCc2ccccc2)n1Cc1ccco1`, the “hERG current change (%, negative = inhibition) at 10uM” value rises from -29.9% to 1.3%.

Going from `CN(Cc1ccccc1)C(=O)CSc1nc2ccccc2c(=O)n1Cc1ccco1` to `CN(C)C(CNC(=O)CSc1nc2ccccc2c(=O)n1Cc1ccco1)c1ccccc1` (stereo not drawn), the “hERG current change (%, negative = inhibition) at 10uM” value falls from -3.56% to -67.1%.

Going from `O=C(CSc1nc2ccccc2c(=O)n1-c1ccccc1)NCc1ccco1` to `O=C(CSc1nc2ccccc2c2nc3ccccc3n12)NCc1ccco1`, the “hERG current change (%, negative = inhibition) at 10uM” value rises from -15.1% to -8.55%.

Compared with `O=C(CSc1nc2ccccc2c(=O)n1Cc1ccco1)Nc1cccc(O)c1`, `O=C(CSc1nc2ccccc2c(=O)n1Cc1ccco1)c1ccc(F)cc1` is higher in “hERG current change (%, negative = inhibition) at 10uM” value: 3.9% for the first, 9.22% for the second.

First: CCC(Sc1nc2cc3c(cc2c(=O)n1Cc1ccco1)OCO3)C(=O)NCCOC (stereo not drawn)
Second: CCC(Sc1nc2cc(OC)c(OC)cc2c(=O)n1Cc1ccco1)C(=O)NCCOC (stereo not drawn)
The “hERG current change (%, negative = inhibition) at 10uM” value of the first is lower: -63.6% for the first, -28.2% for the second.

First: O=C(CSc1nc2ccccc2c(=O)n1Cc1ccco1)NCCN1C(=O)CSC1=O
Second: Cn1c(SCC(=O)NCCN2C(=O)CSC2=O)nc2ccccc2c1=O
The “hERG current change (%, negative = inhibition) at 10uM” value of the first is lower: -61.4% for the first, -2.05% for the second.

Going from `C=CCn1c(SCC(=O)NCc2ccco2)nc2ccccc2c1=O` to `CCn1c(SCC(=O)NCc2ccco2)nc2ccccc2c1=O`, the “hERG current change (%, negative = inhibition) at 10uM” value rises from -50.3% to -34.4%.

First: CCc1ccccc1NC(=O)C(CC)Sc1nc2cc3c(cc2c(=O)n1Cc1ccco1)OCO3 (stereo not drawn)
Second: Cc1ccc(NC(=O)CN(C)C(=O)CSc2nc3ccccc3c(=O)n2Cc2ccco2)cc1
The “hERG current change (%, negative = inhibition) at 10uM” value of the first is higher: 17.1% for the first, -71.1% for the second.

Compared with `CCOc1ccc(C(=O)Nc2ccc(S(=O)(=O)Nc3cc(C)on3)cc2)cc1`, `CCOc1cccc2cc(C(=O)NCc3cccnc3)c(=O)oc12` is higher in “hERG current change (%, negative = inhibition) at 10uM” value: -9.73% for the first, -1.94% for the second.

Going from `O=C(CSc1nnc(COc2ccccc2)n1Cc1ccco1)c1ccc(F)cc1` to `CC(Sc1nc2ccccc2c(=O)n1Cc1ccco1)C(=O)c1ccccc1` (stereo not drawn), the “hERG current change (%, negative = inhibition) at 10uM” value falls from -21.1% to -53.9%.

Going from `Cc1ccnc2nc(C(=O)OCCOc3cccc(Br)c3)nn12` to `CCOc1cc(/C=N/n2c(COc3ccccc3)n[nH]c2=S)ccc1O`, the “hERG current change (%, negative = inhibition) at 10uM” value rises from -27.9% to 24.4%.

Going from `COc1ccc(NC(=O)CCN2CC(C)OC(C)C2)c(OC)c1.Cl` (stereo not drawn) to `COc1cccc(C2(C)NC(=O)N(CC(=O)c3cc(C)n(C4CC4)c3C)C2=O)c1` (stereo not drawn), the “hERG current change (%, negative = inhibition) at 10uM” value falls from 13.2% to -35.8%.

Going from `Cn1c(CN2CCOCC2)nnc1SCC(=O)NC1CCCCC1` to `Cc1cccc(NC(=O)N2C3CCCC2CC(NC(=O)C(C)(C)C)C3)c1` (stereo not drawn), the “hERG current change (%, negative = inhibition) at 10uM” value falls from 17.7% to 1.47%.

First: O=C(NCc1ccc2c(c1)OCO2)c1ccc(Br)s1
Second: CCCCn1nc(C(=O)N2CCc3ccccc32)c2ccccc2c1=O
The “hERG current change (%, negative = inhibition) at 10uM” value of the first is higher: 6.32% for the first, -28.4% for the second.

Going from `CCN(CC)C(=O)CSc1nc2cc(OC)c(OC)cc2c(=O)n1Cc1ccc(Cl)cc1` to `COc1cc2nc(SCC(=O)NCc3ccco3)n(Cc3ccc(Cl)cc3)c(=O)c2cc1OC`, the “hERG current change (%, negative = inhibition) at 10uM” value rises from -77% to -3.17%.

Compared with `Cc1nc2ccccc2n1CCc1nc2c3ccccc3nc(SCC(=O)NCc3ccco3)n2n1`, `O=C(CSc1nc2ccccc2n1CC(=O)NCc1ccccc1)NCc1ccco1` is higher in “hERG current change (%, negative = inhibition) at 10uM” value: -60% for the first, -20.2% for the second.

Going from `COc1ccc(CCNc2ncnc3c2oc2ccccc23)cc1OC.Cl` to `CN(Cc1nc(-c2cnccn2)no1)Cc1cccc2ccccc12`, the “hERG current change (%, negative = inhibition) at 10uM” value falls from 0.357% to -2.31%.

`CCc1ccc(-c2ccc(SCc3ccccn3)nn2)cc1` was tested, and the “hERG current change (%, negative = inhibition) at 10uM” value was 3.91%.
